# ChEMBL document CHEMBL3433997, “St. Jude Leishmania screening dataset” (2016)
# Legend:
# Assay type in all cases: functional
# [1] = target: Solute carrier family 2, facilitated glucose transporter member 1 (Homo sapiens) (UniProt P11166); assay: ST_JUDE_LEISH: Cytotoxicity at 2uM final concentration against transgenic Leishmania Mexicana promastigotes LmGLUT1 that are glucose transport deficient and complemented with the human glucose transporter GLUT1. Activity is measured by DNA content using SYBR green in vitro
# Sequence of Solute carrier family 2, facilitated glucose transporter member 1 (Homo sapiens) (P11166 whole entry): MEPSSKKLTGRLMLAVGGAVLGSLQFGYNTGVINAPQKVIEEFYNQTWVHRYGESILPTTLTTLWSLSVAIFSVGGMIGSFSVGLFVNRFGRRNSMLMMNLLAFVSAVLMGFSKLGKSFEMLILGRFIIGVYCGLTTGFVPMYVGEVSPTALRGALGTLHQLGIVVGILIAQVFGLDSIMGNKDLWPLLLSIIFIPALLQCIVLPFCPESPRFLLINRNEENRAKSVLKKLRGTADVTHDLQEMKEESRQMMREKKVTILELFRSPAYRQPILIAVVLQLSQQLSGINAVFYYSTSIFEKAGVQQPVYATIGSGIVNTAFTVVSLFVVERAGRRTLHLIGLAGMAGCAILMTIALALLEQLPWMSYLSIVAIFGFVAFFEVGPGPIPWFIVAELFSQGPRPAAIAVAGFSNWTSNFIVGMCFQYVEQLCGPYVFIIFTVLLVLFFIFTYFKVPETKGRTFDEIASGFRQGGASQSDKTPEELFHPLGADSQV
# [2] = target: Hexose transporter 1 (Plasmodium falciparum) (UniProt O97467); assay: ST_JUDE_LEISH: Cytotoxicity at 2uM final concentration against transgenic Leishmania Mexicana promastigotes LmPfHT that are glucose transport deficient and complemented with the Plasmodium falciparum hexose transporter. Activity is measured by DNA content using SYBR green in vitro
# [3] = target: Glucose transporter (Leishmania mexicana) (UniProt O61059); assay: ST_JUDE_LEISH: Cytotoxicity at 2uM final concentration against transgenic Leishmania Mexicana promastigotes LmGT2 that are glucose transport deficient and complemented with the L. Mexicana glucose transporter 2. Activity is measured by DNA content using SYBR green in vitro
SMILES,inhibition [1],inhibition [2],inhibition [3]
O=C(Nc1cccc(-c2cccc(-c3nc4ccccc4[nH]3)c2)c1)c1ccoc1,7.02%,5.63%,3.82%
CC(C)(C)c1ccc(CN2CCCCC(NC(=O)c3cc(-c4cccc(Cl)c4)cs3)C2)cc1 (stereo not drawn),-0.16%,-0.87%,-6.21%
CCCC(C)Nc1nc(C)cc(N[C@@H](Cc2ccccc2)C(=O)NCCc2ccccc2)n1 (stereo partly drawn),2.61%,3.38%,-0.17%
Cc1cccc2nc(C3CCN(CC4CCN(C(=O)/C=C/c5ccc(Cl)c(Cl)c5)CC4)CC3)[nH]c12,10.9%,11.5%,10.6%
Cc1ccc(NC(=O)c2ccc(Cl)c(Cl)c2)cc1-c1ccc(C(=O)Nc2ccncc2)cc1,-0.14%,0.86%,-1.3%
c1ccc(Oc2ccc(Nc3ccnc4cc(-c5ccc(CN6CCNCC6)o5)ccc34)cc2)nc1,11.2%,8.71%,5.3%
CC(C)(CNC(=O)C1CCN(Cc2ccc(Cl)cc2)CC1)c1nc(-c2ccc(Cl)c(O)c2)c(-c2ccncc2)[nH]1,6.62%,6.8%,9.13%
CCNc1cc(C(=O)N[C@@H](Cc2ccccc2)[C@H](O)CNC(C)(C)CCCC(C)C)cc(N2CCCCS2(=O)=O)c1,-0.28%,0.88%,-0.83%
COC(=O)c1cccc(CNCc2cccc(-c3ccc(-c4nc5cccc(C)c5[nH]4)s3)c2)c1,1.43%,0.6%,0.69%
CCCC(CNCc1cccc(I)c1)CNc1cc(=O)c2ccccc2[nH]1 (stereo not drawn),1.04%,2.83%,2.67%
O=C(Nc1cccc(C(F)(F)F)c1)c1cccc(S(=O)(=O)NCC2CCN(CC3CCCCC3)CC2)c1,0.21%,-0.63%,-0.78%
O=C(C1COc2ccccc2O1)N(CCCn1ccnc1)Cc1csc(-c2ccc(CNCc3ccccc3)cc2)n1 (stereo not drawn),3.99%,4.14%,2.05%
CCOc1ccc(OCCCON2C(=N)N=C(N)NC2(C)C)cc1,1.93%,0.06%,0.05%
COc1ccc2nccc([C@@H](O)CN3CCC(NC(=O)[C@@H]4Cc5ccccc5CN4C(=O)OC(C)(C)C)CC3)c2c1,8.19%,6.18%,3.12%
CN1CCN(CCCN(Cc2ccc(-c3ccc(CNCc4ccc5c(c4)OCO5)cc3)cc2)C(=O)CCC2CCCC2)CC1,4.67%,7.78%,1.18%
CN1CCC(Oc2cc(NC(=O)Nc3ccc(-c4ccncc4)c(C(F)(F)F)c3)ccc2Cl)CC1,12.6%,10.6%,7.11%

SMILES,inhibition [1],inhibition [2],inhibition [3]
Cn1ccc(-c2cccc(Nc3ccnc4cc(-c5nccs5)ccc34)c2)n1,-0.21%,0.32%,-0.17%
COc1ccc2nccc([C@@H](O)CN3CCC(NC(=O)C(c4cc5ccccc5o4)N4CCN(c5ccccc5)CC4)CC3)c2c1 (stereo partly drawn),5.51%,2.83%,2.54%
O=C(Nc1ccc(I)cc1)Nc1ccc(Cn2ncc(N3CCCNCC3)c(Cl)c2=O)cc1,-2.09%,-3.01%,0.24%
O=C(Nc1ccccc1F)NC1CCN(c2ccnc(Nc3ccc(F)cc3)n2)C1 (stereo not drawn),0.46%,0.72%,0.81%
Cc1[nH]c(C)c(-c2ccc(OCc3cc(C(F)(F)F)cc(C(F)(F)F)c3)nc2)c(=O)c1Cl,6.26%,9.78%,4.84%
O=C(NCCc1ccc(F)cc1)c1ccc(N2CCN(c3ccncc3)CC2)nc1,2.72%,0.74%,-4.35%
CSCCCN1CCC(O)(c2ccc3oc(C(=O)Nc4ccc5sc(C)nc5c4)cc3c2)CC1,23.3%,24.5%,14.7%
O=C(c1c(-c2[nH]c3ccccc3c2C(=O)C(F)(F)F)[nH]c2ccccc12)C(F)(F)F,1.75%,0.78%,-1.45%
O=C(CNC(=O)c1ccc(O)cc1)Nc1cccc(-c2cccc(-c3nc4cc(C(F)(F)F)ccc4[nH]3)c2)c1,3.81%,4.39%,2.15%
O=C(NCCN1CCCC1)c1cccc(-c2ccc(-c3nc4ccccc4[nH]3)s2)c1,3.42%,1.36%,4.63%
COc1cc2nc(N(C)Cc3cccc(I)c3)nc(N)c2cc1OC,4.75%,7.24%,1.56%
CC1CN(C(=O)c2sc3ccccc3c2Cl)CC(C)O1 (stereo not drawn),-2.33%,0.96%,0.74%
COc1ccccc1C1CCN(C2CCC(NC(=O)/C=C/c3ccc(C(F)(F)F)cc3)CC2)CC1 (stereo not drawn),1.41%,2.17%,2.85%
COc1cccc(-c2csc(C(=O)NCC3CCN(Cc4ccc(C(C)(C)C)cc4)C3)c2)c1 (stereo not drawn),3.1%,-1.27%,2.46%
O=C(Cc1c[nH]cn1)Nc1cccc(-c2ccc(-c3nc4cc(C(F)(F)F)ccc4[nH]3)s2)c1,-5.22%,-3.59%,-0.81%
